Our source for the growth values is PubChem BioAssay (NCI).

The panel holds about 83,000 compounds, 20% with a hit somewhere; the sample as a whole holds those more often.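 Single-concentration screen, 48 h exposure, 96-well plates. Endpoint: percent growth. Below 10 = active.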 A number with no mark means an inactive call. The source made the active and inactive calls.

Common to all, as to experiment: NCI-60 one-dose screen, 48 h (100 = growth as untreated, 0 = no growth, -100 = all killed)
Common to all, as to settings: 10 µM unless noted

Assay [1] has as its system NCI-H23 lung.
For assay [2], the system named is NCI-H226 lung.
In assay [3] the test system is NCI-H322M lung.
In assay [4] the test system is HOP-62 NSCLC.
Assay [5] deals with NCI-H460 lung.
For assay [6], the system named is HOP-92 NSCLC.
Assay [7] concerns NCI-H522 lung.
The test system of assay [8] is A549/ATCC NSCLC.
The subject of assay [9] is 786-0 renal.
In assay [10] the test system is COLO 205 colon.

Consider `CC(C)(C)CC(C)(C)NCc1cc(C(C)(C)C)cc(CNC(C)(C)CC(C)(C)C)c1O`, for which the growth in [1] is 38.7%; in assay [2], 72.7%; in assay [3], 83.3%; in assay [4] it was 69.4%; in [5], 50.8%; in assay [6], -1.38% (active). The growth is 8.73% (active) in assay [7], 67.6% in assay [8], 71.1% in assay [9] and 0.858% (active) in assay [10].

For the molecule `O=C(Nc1cnc(C(F)(F)F)cn1)c1cc(Cl)ccc1O`, the growth is 2.55% (active) in [1]; 8.55% (active) in [2]; 7.76% (active) in [3]; -4.96% (active) in assay [4]; 4.18% (active) in assay [5]; -6.58% (active) in assay [6]. For the same molecule, the growth in [7] is -12.6% (active); in [8], 2.57% (active); in assay [9] it was 0.361% (active); in [10], 14.2%.

On to `COc1ccc(/C(=C\c2cc(OC)c(OC)c(OC)c2)C(=O)N2CCN(c3ccccc3)CC2)cc1O`, for which the growth is 99.2% in assay [1]; 98.8% in [2]; 100% in [3]; 99% in assay [4]; 106% in assay [5]; 85.9% in assay [6]. The growth in assay [7] was 84.4%; in assay [8], 90%; in assay [9], 103%; in assay [10], 111%.

As for `CCCCOc1ncnc2nc[nH]c12`, the growth in [1] was 100%; in assay [2], 94.2%; in assay [3] it was 101%; in assay [4], 96.1%; in [5], 113%; in assay [6] it was 101%. For the same molecule, the growth in [7] is 100%; in [8] it was 99.3%; in assay [9], 97.1%; in assay [10], 110%.

For `O=C(Cc1ccc(Nc2ccnc(C(F)(F)F)c2)cc1)N/N=C/c1ccccc1O`, the growth in assay [1] was 37.7%; in [2] it was 51.4%; in assay [3], 32%; in assay [4], -9.42% (active); in assay [5], 3.37% (active); in assay [6] it was 75.8%. Moreover, the growth in [7] is 22.5%; in [8], 36.2%; in assay [9], 6.73% (active); in assay [10] it was 14%.

Turning to `O=C(CS)OCC(COC(=O)CS)(COC(=O)CS)COC(=O)CS`, the growth was 85% in assay [1]; 98.1% in [2]; 58.3% in assay [3]; 105% in [4]; 75.2% in assay [5]; 108% in [6]. Besides, the growth in assay [7] was 76.4%; in assay [8], 93.9%; in assay [9] it was 103%; in assay [10], 105%.

Regarding `COc1ccc(-c2nsc3c2NC(=O)CC3c2cccc(F)c2)cc1` (stereo not given), the growth in assay [1] is 59%; in assay [2], 76.5%; in assay [3], 53.6%; in [4], 60.2%; in assay [5], 10.4%; in assay [6], 52.7%. The growth in assay [7] is 4.49% (active); in [8], 34.3%; in [9] it was 80%; in assay [10], 25.8%.

Take `c1ccc2c(Cc3csc4ccccc34)csc2c1`: the growth in assay [1] is 84.7%; in [2], 95.1%; in assay [3] it was 87.2%; in [4], 83.2%; in assay [5], 104%; in [6] it was 77.7%. Moreover, the growth in assay [7] is 65.3%; in assay [8], 83%; in [9], 93.8%; in [10], 83.3%.

Take `CN1CCN(c2ccc(N3Cc4ccccc4OC4=C3C(=O)c3c(O)ccc(O)c3C4=O)cn2)CC1`: the growth in assay [1] was -23.2% (active); in [2], 35.2%; in [3], 4.57% (active); in [4] it was 1.99% (active); in assay [5], -22.4% (active); in [6] it was -58.7% (active). Also, the growth is -53.3% (active) in assay [7], -4.29% (active) in assay [8], -77.4% (active) in assay [9] and -77.1% (active) in [10].

Turning to `CCOC(CN1CCN(CC(C)C(=O)c2ccccc2)CC1)c1ccccc1` (stereo not given), the growth is 112% in [1]; 91.2% in assay [2]; 95.5% in assay [3]; 104% in assay [4]; 99.7% in assay [5]; 97.5% in assay [6]. For the same molecule, the growth in [7] is 73.9%; in [8], 96.5%; in assay [9] it was 106%; in assay [10] it was 107%.

For the molecule `Nc1cccc(S(=O)(=O)c2cccc(N)c2)c1`, the growth in [1] was 111%; in assay [2] it was 107%; in [3] it was 124%; in [4], 111%; in assay [5] it was 120%; in assay [6] it was 97%. Further, the growth in assay [7] was 111%; in [8], 111%; in assay [9] it was 108%; in assay [10], 117%.

As for `CC(=O)c1ccc(-n2c(-c3cc(-c4ccsc4)n[nH]3)n[nH]c2=S)cc1`, the growth in [1] is 102%; in assay [2], 99.6%; in [3], 101%; in [4], 112%; in [5], 105%; in assay [6] it was 89.9%. Moreover, the growth was 82.6% in assay [7], 98.3% in [8], 101% in assay [9] and 117% in assay [10].

For `Cc1ccccc1CNc1ncnc2[nH]ncc12`, the growth was 109% in assay [1]; 91.9% in assay [2]; 114% in assay [3]; 99.3% in [4]; 104% in assay [5]; 64.3% in assay [6]. Also, the growth in [7] was 47.7%; in assay [8], 91%; in [9], 97.3%; in assay [10] it was 92.2%.
